Several values for one entry are separate records, joined by “and”; a condition that tells them apart may be missing. Identical values can stand only once. Some compounds were tested as several samples or in several runs, with calls that do not always agree. Activity calls are given as the source filed them. A call without a number means that no potency is given here. Unless noted, calls come from the whole dose curve; as a rule, active = well fitted curve in the direction sought with a large enough effect in the repeat runs; inconclusive = weak or mixed curves; inactive = no such curve, though single readings can be large; an effect the other way counts as inactive or inconclusive.
Assays:
[1] = qHTS assay to identify small molecule antagonists of the glucocorticoid receptor (GR) signaling pathway - cell viability counter screen (AID 720693); note: nearly all actives have a fitted effect of over 55% in size
[2] = qHTS assay for identifying genotoxic compounds that show differential cytotoxicity against isogenic chicken DT40 cell lines with known DNA damage response pathways - wild type cell line (AID 743012); note: nearly all actives have a fitted effect of over 60% in size; note: potency is the fitted concentration of half-maximal effect
Method in brief: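 Cells (DT40 wild type, 300/well) are treated with DMSO-dissolved compounds after a ~0.5 h pre-incubation and kept 40 h at 37 C/5% CO2. Viability is then measured by CellTiter-Glo luminescence following 30 min at room temperature.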

[3] = qHTS assay for identifying genotoxic compounds that show differential cytotoxicity against isogenic chicken DT40 cell lines with known DNA damage response pathways - Rev3 mutant cell line (AID 743014); note: nearly all actives have a fitted effect of over 55% in size; note: potency is the fitted concentration of half-maximal effect
[4] = qHTS assay for identifying genotoxic compounds that show differential cytotoxicity against isogenic chicken DT40 cell lines with known DNA damage response pathways - Rad54/Ku70 mutant cell line (AID 743015); note: nearly all actives have a fitted effect of over 60% in size; note: potency is the fitted concentration of half-maximal effect
[5] = qHTS assay to identify small molecule antagonists of the androgen receptor (AR) signaling pathway - cell viability counter screen (AID 743033; note: nearly all actives have a fitted effect of over 45% in size)
[6] = qHTS assay to identify small molecule antagonists of the androgen receptor (AR) signaling pathway using the MDA cell line - cell viability counter screen (AID 743041; note: nearly all actives have a fitted effect of over 45% in size)
Method in brief: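 Same-well cytotoxicity was assessed by CellTiter-Fluor in MDA-kb2 AR-luc cells after 16 h of compound treatment under R1881 agonism.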

[7] = qHTS assay to identify small molecule antagonists of the thyroid receptor (TR) signaling pathway - cell viability counter screen (AID 743064); note: nearly all actives have a fitted effect of over 50% in size; note: potency is the fitted concentration of half-maximal effect
Method in brief: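 Same-well viability check: GH3.TRE-Luc cells stimulated with 1 nM T3 alongside test compound for 23.5 h, followed by CellTiter-Fluor fluorescence.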

[8] = qHTS assay to identify small molecule antagonists of the thyroid receptor (TR) signaling pathway (AID 743065); note: nearly all actives have a fitted effect of over 55% in size; note: potency is the fitted concentration of half-maximal effect
Method in brief: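 GH3.TRE-Luc rat pituitary cells (two TREs driving luciferase) were dosed with compound, then stimulated with 1 nM T3 (final) for 23.5 h at 37 C. ONE-Glo luminescence was the read-out, with CellTiter-Fluor fluorescence as the cytotoxicity counter-screen.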

[9] = system: thyroid hormone receptor (rat, GH3 cells); experiment: qHTS assay to identify small molecule agonists of the thyroid receptor (TR) signaling pathway (AID 743066; calls by dose curve)
[10] = molecular target: Estrogen receptor (Homo sapiens) (UniProt P03372); experiment: qHTS assay to identify small molecule antagonists of the estrogen receptor alpha (ER-alpha) signaling pathway (AID 743069; active = well fitted curve in the direction sought with a large enough effect in the signal ratio in the repeat runs, not every such curve was filed as active; inconclusive = weak or mixed curves, or effect the other way; inactive = no such curve, though single readings can be large or run the other way; the % refers to the signal ratio; note: potency is the fitted concentration of half-maximal effect)
Method in brief: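 Reporter cells (ER-alpha-bla, HEK293 background) are conditioned overnight in stripped-serum medium (2% charcoal-stripped FBS). Compound and 17beta-estradiol exposure runs 18 hr at 37C, 5% CO2.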

[11] = qHTS assay to identify small molecule antagonists of the estrogen receptor alpha (ER-alpha) signaling pathway - cell viability counter screen (AID 743074; calls by dose curve;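 note: HEK293 cells carrying ER-alpha-UAS-bla reporter stimulated with 17beta-estradiol; nearly all actives have a fitted effect of over 45% in size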)
[12] = molecular target: Estrogen receptor (Homo sapiens) (UniProt P03372); experiment: qHTS assay to identify small molecule agonists of the estrogen receptor alpha (ER-alpha) signaling pathway (AID 743075; calls by dose curve;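 note: HEK293 GripTite cells with ER-alpha and UAS-driven beta-lactamase reporter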; note: potency is the fitted concentration of half-maximal effect)
[13] = molecular target: Estrogen receptor (Homo sapiens) (UniProt P03372); experiment: qHTS assay to identify small molecule agonists of the estrogen receptor alpha (ER-alpha) signaling pathway using the BG1 cell line (AID 743079); note: nearly all actives have a fitted effect of over 20% in size; note: potency is the fitted concentration of half-maximal effect
[14] = qHTS assay to identify small molecule antagonists of the estrogen receptor alpha (ER-alpha) signaling pathway using the BG1 cell line (AID 743080; calls by dose curve;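 note: BG1 cells stimulated with 17beta-estradiol alongside compound; series mostly up to about 70 µM; nearly all actives have a fitted effect of over 25% in size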)
Method in brief: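 Seeding, 24 h rest, compound transfer from DMSO, 17beta-estradiol addition, 21.5 h incubation, CellTiter-Fluor (30 min, 37 C), then ONE-Glo (30 min, room temperature): this sequence was run on BG1-Luc-4E2 reporter cells.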

[15] = qHTS assay to identify small molecule antagonists of the estrogen receptor alpha (ER-alpha) signaling pathway using the BG1 cell line - cell viability counter screen (AID 743081);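 note: compound given together with 17beta-estradiol as the ER stimulus; series mostly up to about 70 µM; nearly all actives have a fitted effect of over 45% in size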
Aromatase (Homo sapiens) = Aromatase (Homo sapiens) (UniProt P11511); experiment: qHTS assay to identify aromatase inhibitors (AID 743083); note: series mostly up to about 70 µM; nearly all actives have a fitted effect of over 55% in size
[16] = molecular target: Androgen receptor (Homo sapiens) (UniProt P10275); experiment: qHTS assay to identify small molecule antagonists of the androgen receptor (AR) signaling pathway (AID 743035; active = well fitted inhibition curve with a large enough effect in the signal ratio in the repeat runs, not every such curve was filed as active; inconclusive = weak or mixed curves, or effect the other way; inactive = no such curve, though single readings can be large or run the other way; the % refers to the signal ratio)
Method in brief: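 Antagonism is scored as loss of R1881-driven beta-lactamase reporter expression in HEK293 cells carrying the reporter under a UAS element, after 16 h co-treatment at 37C and a 2 h room-temperature FRET substrate read.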

[17] = molecular target: Androgen receptor (Homo sapiens) (UniProt P10275); experiment: qHTS assay to identify small molecule agonists of the androgen receptor (AR) signaling pathway (AID 743036; active = well fitted activation curve with a large enough effect in the signal ratio in the repeat runs, with a control signal flat, not every such curve was filed as active; inconclusive = weak or mixed curves, or effect the other way; inactive = no such curve, though single readings can be large or run the other way; the % refers to the signal ratio)
Method in brief: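 Agonist activity was scored by beta-lactamase reporter fluorescence in stably transfected HEK293 cells exposed to compounds for 16 h at 37C and 5% CO2. Substrate loading took 2 h at room temperature.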

[18] = molecular target: Androgen receptor (Homo sapiens) (UniProt P10275); experiment: qHTS assay to identify small molecule agonists of the androgen receptor (AR) signaling pathway using the MDA cell line (AID 743040; note: nearly all actives have a fitted effect of over 20% in size)
Method in brief: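 Human breast carcinoma MDA-kb2 reporter cells (MMTV-luc, AR/GR elements) were treated for 16 h at 37C in 0% CO2 following a 5 h settling period. Signal was quantified by ONE-Glo luminescence.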

[19] = molecular target: Androgen receptor (Homo sapiens) (UniProt P10275); experiment: qHTS assay to identify small molecule antagonists of the androgen receptor (AR) signaling pathway using the MDA cell line (AID 743042; note: nearly all actives have a fitted effect of over 55% in size)
Method in brief: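 MDA-kb2 breast carcinoma cells carrying MMTV-luciferase (AR/GR responsive) were co-treated with compounds and the agonist R1881 for 16 h at 37C. Inhibition read as ONE-Glo luminescence; CellTiter-Fluor fluorescence measured in parallel for cytotoxicity.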

Aromatase (Homo sapiens), sequence (P11511 whole entry, looked up): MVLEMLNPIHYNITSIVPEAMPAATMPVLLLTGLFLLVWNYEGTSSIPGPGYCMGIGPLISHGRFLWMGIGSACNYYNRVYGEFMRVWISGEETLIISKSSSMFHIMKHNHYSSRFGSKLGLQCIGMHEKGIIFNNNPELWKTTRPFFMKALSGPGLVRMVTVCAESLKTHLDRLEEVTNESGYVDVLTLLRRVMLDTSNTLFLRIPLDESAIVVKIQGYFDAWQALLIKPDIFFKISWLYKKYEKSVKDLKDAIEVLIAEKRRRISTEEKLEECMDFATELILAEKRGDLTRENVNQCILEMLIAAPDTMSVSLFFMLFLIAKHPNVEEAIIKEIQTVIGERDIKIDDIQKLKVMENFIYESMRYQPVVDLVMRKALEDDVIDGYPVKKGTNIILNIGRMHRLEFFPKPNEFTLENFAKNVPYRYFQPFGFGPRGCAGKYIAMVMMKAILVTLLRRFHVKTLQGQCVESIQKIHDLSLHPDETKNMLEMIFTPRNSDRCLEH
Estrogen receptor (Homo sapiens), sequence (P03372 whole entry, looked up): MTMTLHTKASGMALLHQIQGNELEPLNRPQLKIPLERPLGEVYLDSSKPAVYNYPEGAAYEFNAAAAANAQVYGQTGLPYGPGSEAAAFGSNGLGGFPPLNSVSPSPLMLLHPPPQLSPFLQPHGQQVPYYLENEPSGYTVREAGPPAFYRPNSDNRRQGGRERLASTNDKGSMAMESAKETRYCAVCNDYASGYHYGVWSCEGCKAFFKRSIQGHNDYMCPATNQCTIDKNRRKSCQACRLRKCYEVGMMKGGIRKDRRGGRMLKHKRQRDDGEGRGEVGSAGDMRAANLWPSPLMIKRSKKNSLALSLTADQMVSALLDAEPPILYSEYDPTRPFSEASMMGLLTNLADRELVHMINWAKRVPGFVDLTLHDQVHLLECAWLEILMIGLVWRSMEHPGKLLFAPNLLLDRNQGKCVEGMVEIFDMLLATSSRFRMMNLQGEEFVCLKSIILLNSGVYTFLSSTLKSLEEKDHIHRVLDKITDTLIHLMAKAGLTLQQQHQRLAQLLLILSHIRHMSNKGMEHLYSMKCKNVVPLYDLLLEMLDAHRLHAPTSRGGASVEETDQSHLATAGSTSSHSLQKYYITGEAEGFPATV
Androgen receptor (Homo sapiens), sequence (P10275 whole entry, looked up): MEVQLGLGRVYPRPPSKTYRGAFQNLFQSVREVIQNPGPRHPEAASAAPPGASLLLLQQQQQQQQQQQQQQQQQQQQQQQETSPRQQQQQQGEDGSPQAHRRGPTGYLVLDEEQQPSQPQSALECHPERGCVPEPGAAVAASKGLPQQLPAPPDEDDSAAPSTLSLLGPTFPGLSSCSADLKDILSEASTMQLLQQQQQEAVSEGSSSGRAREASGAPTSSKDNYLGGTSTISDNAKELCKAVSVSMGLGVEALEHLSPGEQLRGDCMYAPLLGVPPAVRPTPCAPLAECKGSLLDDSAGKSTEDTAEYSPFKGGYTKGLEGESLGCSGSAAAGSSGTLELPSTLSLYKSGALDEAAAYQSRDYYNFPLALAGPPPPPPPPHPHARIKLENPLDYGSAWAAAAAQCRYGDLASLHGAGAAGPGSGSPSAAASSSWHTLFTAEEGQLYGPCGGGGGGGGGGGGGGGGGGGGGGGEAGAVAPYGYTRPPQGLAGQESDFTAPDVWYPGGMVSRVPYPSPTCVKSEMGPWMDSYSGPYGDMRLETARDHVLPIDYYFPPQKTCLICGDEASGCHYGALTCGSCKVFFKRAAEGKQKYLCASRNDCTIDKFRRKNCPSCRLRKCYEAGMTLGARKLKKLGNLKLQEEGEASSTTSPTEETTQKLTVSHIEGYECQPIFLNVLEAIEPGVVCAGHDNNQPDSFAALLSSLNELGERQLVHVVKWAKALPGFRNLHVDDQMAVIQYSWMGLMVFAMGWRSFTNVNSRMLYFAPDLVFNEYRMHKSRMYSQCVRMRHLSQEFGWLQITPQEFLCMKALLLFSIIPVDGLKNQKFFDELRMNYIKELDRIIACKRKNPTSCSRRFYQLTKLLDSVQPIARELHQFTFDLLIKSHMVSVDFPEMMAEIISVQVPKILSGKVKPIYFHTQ

Row | SMILES | Potency [1] | Potency [2] | Potency [3] | Potency [4] | Potency [5] | Potency [6] | Potency [7] | Potency [8] | Potency [9] | Potency [10] | Potency [11] | Potency [12] | Potency [13] | Potency [14] | Potency [15] | Potency (Aromatase (Homo sapiens)) | Potency [16] | outcome [17] | Potency [18] | Potency [19]
1 | CC(C)[N+](C)(CCOC(=O)C1c2ccccc2Oc2ccccc21)C(C)C | inactive | inactive | inactive | inactive | inactive | inactive | inactive | inactive | inactive | inactive | inactive | inactive | inactive | inactive | inactive | inactive | – | – | – | –
2 | CCO[Si](CCCNC(N)=O)(OCC)OCC | inactive | inactive | inactive | inactive | inactive | inactive | inactive | inactive | inactive | inactive | inactive | inactive | inactive | inactive | inactive | inactive | – | – | – | –
3 | CCCCCC=O | inactive | inactive | inactive | inactive | inactive | inactive | inactive | inactive | inactive | inactive | inactive | inactive | inactive | inactive | inactive | – | – | – | – | –
4 | O=C(CCCN1CCC(O)(c2ccc(Cl)cc2)CC1)c1ccc(F)cc1 | inactive | 5.96 µM (active) and 7.7 µM (active) | 3.35 µM (active) and 1.72 µM (active) | 5.96 µM (active) and 1.72 µM (active) | inactive | inactive | 21.1 µM (active) and 54.5 µM (active) | 26.6 µM (active) and 61.1 µM (active) | – | – | inactive | – | – | – | inactive | inactive | – | – | – | –
5 | C=CN1CCCC1=O | inactive | inactive | inactive | inactive | inactive | inactive | inactive | – | – | inactive | inactive | inactive | inactive | inactive | inactive | inactive | – | – | – | –
6 | NCCS(=O)(=O)O | inactive | inactive | inactive | inactive | inactive | inactive | – | inactive | inactive | inactive | inactive | inactive | inactive | inactive | inactive | inactive | – | – | – | –
7 | Oc1c(Cl)ccc(Cl)c1Cl | inactive | inactive | inactive | inactive | inactive | inactive | inactive | inactive | inactive | – | inactive | inactive | inactive | inactive | inactive | inactive | – | – | – | –
8 | CC[C@]12CCCN3CCc4c(n(c5ccccc45)[C@@](O)(C(=O)OC)C1)[C@@H]32 | inactive | inactive | inactive | inactive | inactive | inactive | – | – | inactive | – | inactive | – | – | – | inactive | inactive | inactive | inactive | inactive | inactive
9 | c1ccc2c(c1)[nH]c1ccccc12 | inactive | inactive | inactive | inactive | inactive | inactive | inactive | inactive | inactive | inactive | inactive | inactive | inactive | inactive | inactive | inactive | inactive | inactive | inactive | inactive
10 | CCc1cccc2c3c([nH]c12)C(CC)(CC(=O)O)OCC3 (centres undefined) | inactive | inactive | inactive | inactive | inactive | inactive | inactive | inactive | inactive | inactive | inactive | inactive | inactive | inactive | inactive | inactive | inactive | inactive | inactive | inactive
11 | CCC(Cc1c(I)cc(I)c(N)c1I)C(=O)O (centres undefined) | inactive | inactive | inactive | inactive | inactive | inactive | inactive | inactive | inactive | inactive and 47.5 µM [inconclusive] (active) | inactive | 8.11 µM [inconclusive] (active) and 5.32 µM [activator] (active) | inactive | inactive | inactive | inactive | – | – | – | –
12 | CN(C)C | inactive | inactive | inactive | inactive | inactive | inactive | inactive | inactive | inactive | inactive | inactive | inactive | inactive | inactive | inactive | inactive | – | – | – | –
13 | O=C1CCc2ccccc2O1 | inactive | inactive | inactive | inactive | inactive | inactive | – | inactive | inactive | inactive | inactive | inactive | inactive | inactive | inactive | inactive | – | – | – | –
14 | OC[C@H]1O[C@@H]2O[C@H]3[C@H](O)[C@@H](O)[C@@H](O[C@H]4[C@H](O)[C@@H](O)[C@@H](O[C@H]5[C@H](O)[C@@H](O)[C@@H](O[C@H]6[C@H](O)[C@@H](O)[C@@H](O[C@H]7[C@H](O)[C@@H](O)[C@@H](O[C@H]1[C@H](O)[C@H]2O)O[C@@H]7CO)O[C@@H]6CO)O[C@@H]5CO)O[C@@H]4CO)O[C@@H]3CO | inactive | inactive | inactive | inactive | inactive | inactive | inactive | inactive | inactive | inactive | inactive | inactive | 23.7 µM (active) and inactive | inactive | inactive | inactive | – | – | – | –

— PubChem BioAssay (Tox21)
